Rab9 promoter act: activators of Rab9 promoter; Huh7 Rab9 promoter-luciferase reporter, luminescence, 24 h; Potency, µM (doses to about 9.22 µM), actives largely listed as activators; AID 485297; 320,000 tested, 2.8% active; also: nearly all actives have a fitted effect of over 60% in size
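Cell-based reporter: Huh7 stable for Rab9 promoter-driven luciferase, plated in reduced-serum medium with 10% FBS at 1500 cells/well, compound-treated 24 h at 37 °C, luminescence read after 10 min reagent.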
NPC1 prom act: NPC1 promoter activation. Huh7 NPC1 promoter luciferase reporter, 24 h. Potency, µM (top dose mostly 9.22 µM), usual class: activators. 320,000 tested, 2.4% active; also: nearly all actives have a fitted effect of over 60% in size
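Quantitative HTS used a cell-based reporter: Huh7 cells stably bearing the NPC1 promoter upstream of luciferase were treated with compounds for 24 h, and promoter activation was read as luminescence.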
ELG1 genotox: genotoxicity induction in ELG1-luciferase HEK293T cells. HEK293T ELG1-luciferase reporter, luminescence, 16 h. Potency, µM (series often up to 46 µM), actives largely listed as activators. 330,000 tested, 1.3% active. AID 504466; also: nearly all actives have a fitted effect of over 60% in size
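ELG1-luciferase HEK293T cells, 2,000/well; compound pinned in; 16 hr, 37 °C, 5% CO2; ONE-Glo, 30 min RT; luminescence on CCD imager.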
SMN2 splice up: enhancers of SMN2 splice variant expression. Potency, µM (highest dose often 46.1 µM), actives largely listed as activators. 210,000 tested, 2.8% active. HEK293 SMN2-luciferase splicing reporter, luminescence, 30-36 h; also: nearly all actives have a fitted effect of over 55% in size
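HEK293 cells carry an SMN2 […]–luciferase reporter in which exon 7 inclusion puts luciferase in frame. Cells were plated 10-12 h before compound addition, then incubated 30-36 h at 37C. ONE-Glo luminescence was read; sodium butyrate at 4.5 mM final served as control.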
FLuc counter: counter-screen for miR-21 project: firefly luciferase inhibitors or activators | P08659 | purified FLuc, Km substrates, luminescence inhibition | Potency, µM (titrated, usually from 57.5 µM), usual class: inhibitors | 360,000 tested, 6.9% active; also: nearly all actives have a fitted effect of over 55% in size
Target sequence (P08659 whole entry, looked up): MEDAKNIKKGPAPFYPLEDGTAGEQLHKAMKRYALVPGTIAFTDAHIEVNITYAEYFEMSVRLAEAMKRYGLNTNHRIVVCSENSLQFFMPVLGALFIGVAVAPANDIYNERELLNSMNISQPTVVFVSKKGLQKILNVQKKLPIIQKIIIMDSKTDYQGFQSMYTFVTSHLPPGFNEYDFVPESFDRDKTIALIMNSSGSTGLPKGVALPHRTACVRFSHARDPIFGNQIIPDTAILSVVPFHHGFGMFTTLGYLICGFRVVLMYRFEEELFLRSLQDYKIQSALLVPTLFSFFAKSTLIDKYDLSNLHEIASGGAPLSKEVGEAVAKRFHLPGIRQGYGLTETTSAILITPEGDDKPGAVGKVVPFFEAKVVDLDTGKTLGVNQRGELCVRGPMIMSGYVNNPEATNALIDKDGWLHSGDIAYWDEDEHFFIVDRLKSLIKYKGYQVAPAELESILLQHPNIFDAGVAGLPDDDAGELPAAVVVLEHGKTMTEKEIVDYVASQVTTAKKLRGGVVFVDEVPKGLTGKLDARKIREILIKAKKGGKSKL
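Purified P. pyralis luciferase (10nM final) with 10uM D-luciferin and 10uM ATP (Km levels) in 50mM Tris acetate pH 7.5, 10mM Mg acetate, 0.01% Tween-20, 0.05% BSA; qHTS 6-point titration, ~60 µM downward; luminescence read.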
p53 reactivation: mutant p53 re-activation in reporter cells; H1299 p53-A138V BP100-luciferase reporter, luminescence, 24 h; Potency, µM (top dose mostly 92.2 µM), most hits filed as activators; 320,000 tested, 0.063% active; AID 504706; also: nearly all actives have a fitted effect of over 45% in size
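H1299 (p53-null), stable ts p53-A138V + BP100-Luc; 1000 cells/well, Opti-MEM/10% FBS; cpd 4 pt, 1:5; 24 h, 37 deg C, 5% CO2; detection reagent 10 min RT; luminescence.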
Numbers stand for hits; - = inactive; ? = inconclusive; . = not tested or not shown; [ ] = another dose, or the depositor's remark. A selection: hits, their analogues and other compounds. The true share with any hit is near 7.3%. Calls follow the shape of the dose curve; as a rule, active = well fitted curve in the direction sought with a large enough effect; inconclusive = small, poorly fitted or top-dose-only effect, or another doubt; inactive = no such curve, though single readings can be large; an effect the other way counts as inactive or inconclusive.

SMILES	Rab9 promoter act	NPC1 prom act	ELG1 genotox	SMN2 splice up	FLuc counter	p53 reactivation
CN(CC(=O)Nc1ccc2c(c1)CCC2)CC(=O)Nc1ccccc1Br	-	-	-	-	-	-
CC(=O)Oc1cccc(C(=O)Nc2ccc3c(c2)C(=O)N(CC2CCCO2)C3=O)c1 (configuration not stated)	-	-	-	.	?	-
O=C(Nc1ccc(C(=O)c2ccccc2)cc1)c1ccccc1	2µM	3.55µM	?	.	10.7µM	?
CCOC(=O)N1CCN(C(=O)CSc2nc(-c3cccc(C)c3)ns2)CC1	-	-	-	-	17µM	-
Cc1cc(C)cc(NC(=O)Cn2nnc(-c3ccccc3F)n2)c1	.	.	.	.	-	.
Cc1cc(/C=C2/C(=O)N(C)C(=S)N2C)ccc1N1CCCC1	?	?	?	13µM	4.8µM	?
NC(=O)N/N=C1\CC[C@H](O)C[C@@H]1CC(=O)O	.	.	.	-[9.22 µM]	.	.
Clc1ccc(CNc2ccccn2)cc1	-	-	-	.	?	-
Cc1ccc(OCC(=O)NC(=S)Nc2ccc(S(=O)(=O)Nc3cc(C)on3)cc2)c(Br)c1	-	-	-	.	1.5µM	-
Cc1cccc(OCC(=O)Nc2cc(NC(=O)COc3cccc(C)c3C)cc(C(=O)O)c2)c1C	-	-	-	.	-	.
O=C(Nc1nc2ccccc2[nH]1)c1cccc(Br)c1	3.55µM	?	2.06µM	.	2.39µM	?
Cn1cc(-c2cc3n(n2)CCC(=O)N3CC(=O)NCc2ccc(Cl)cc2)c2ccccc21	.	.	.	.	-	.
COc1ccc(NC(=O)c2ccccc2O)c(OC)c1	3.16µM	?	11.2µM	?	9.53µM	?
CC(=O)N1CCC2(CC1)OC(=O)C(C)=C2C(=O)NCc1cccc(Cl)c1	.	.	.	.	-	.
CCCn1c2ccccc2c2cnn(CC(=O)Nc3ccc(C)cc3Br)c(=O)c21	.	.	.	.	-	.
O=C(CSc1nc2c([nH]c3ccccc32)c(=O)n1-c1ccc(F)cc1)NCc1ccc(F)cc1	.	.	.	.	-	.
CN(C)c1ccc(N/C=C/C(=O)c2ccco2)cc1	2.8µM	3.5µM	?	.	0.27µM	?
O=C(N/N=C/c1ccccc1)c1ccc(OCc2ccccc2)cc1	-	-	?	-	-	-
COc1ccc(CNc2ccc([N+](=O)[O-])cn2)cc1	4µM	3.2µM	?	.	11µM	?
O=c1cnc2cnc(Nc3ccccc3)nc2n1C[C@H]1CCCO1	.	.	.	-	.	.
COc1ccccc1OCCNC(=O)c1ccc2c(c1)CCC2	?	?	13µM	.	15µM	?
COC(=O)C1=C(C(=O)OC)[C@@H]2N(C)c3ccc(OC)cc3[C@@]23C[C@@H](C(=O)OC)N(S(=O)(=O)c2ccc(C#N)cc2)C3=N1	.	.	.	-[9.22 µM]	.	.
Cc1noc(NS(=O)(=O)c2ccc(NC(=O)c3oc4ccc(Cl)cc4c3C)cc2)c1C	-	-	-	.	16.9µM	-
CN(C)c1ccc(C=Nc2cnn(C)c2C(N)=O)cc1	-	-	?	.	4.78µM	-
COc1ccc(C(=O)NCCc2c[nH]c3ccccc23)cc1	1.58µM	2.82µM	9.2µM	.	9.53µM	-
SMILES	Rab9 promoter act	NPC1 prom act	ELG1 genotox	SMN2 splice up	FLuc counter	p53 reactivation
COc1ccc(C)cc1NC(=O)C(=O)NCCc1sc(-c2ccc(Cl)cc2)nc1C	.	.	.	.	-	.
CCCOc1ccc(CSc2n[nH]c(C)n2)cc1	2.82µM	2.82µM	?	.	19µM	-
NNS(=O)(=O)c1cc(C(=O)O)cc(C(=O)O)c1	.	.	.	-[9.22 µM]	.	.
CCCCNc1c(-c2cccc(-c3cc(C(C)=O)cs3)c2)nc2cc(C)ccn12	-	-	-	.	6.01µM	-
CN(Cc1ccc(F)cc1)C(=O)CNC(=O)c1cccs1	-	-	-	.	-	-
Cc1nc2cc(NC(=O)N3c4ccccc4CC3C)ccc2n1C (configuration not stated)	0.45µM	0.5µM	?	2.8µM	1.7µM	.
COc1ccccc1NC(=O)Nc1c(C)nn(C)c1C	-	-	-	-	-	-
COc1ccc(O)c(/C=N/Nc2nc(Nc3ccccc3)nc(-n3nc(C)cc3C)n2)c1	-	-	-	-	9.5µM	-
CCOc1ccccc1Nc1nnc(SCC(=O)NC(Cc2c[nH]c3ccccc23)C(=O)O)s1 (configuration not stated)	-	-	-	-	?	-
O=C(O)CCSc1ccc2ccccc2n1	-	-	-	-	24µM	-
COc1ccc(Cn2ccc3nc(C)c(C(=O)Nc4ccc(OC)cc4)cc3c2=O)cc1	.	.	.	.	-	.
CC1(C)CC(=O)C(C=Nc2ccc3c(c2)OCO3)=C(O)C1	-	-	?	?	15µM	?

Assay outcomes (PubChem)
